# Most compounds without a hit are left out; they make up all but 19% or so of the library.
# KB-3-1 tox: KB-3-1 parental cell cytotoxicity; KB-3-1 viability, CellTiter-Glo ATP luminescence, 72 h; Potency, µM (top dose mostly 46.1 µM), most hits filed as cytotoxic; hit rate 1.4% among 400,000; note: nearly all actives have a fitted effect of over 60% in size
#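 Here the drug-naive KB-3-1 line serves as comparator for MDR sub-line selectivity; cells received compound titrations, 72 h at 37 °C, then CellTiter-Glo readout.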
# TDP1 cell CPT: DT40-hTDP1 cell growth loss with CPT | hit rate 12% among 420,000 | Potency, µM (top dose mostly 46.2 µM), hits mostly inhibitors | chicken DT40 Tdp1-/-;hTDP1 cells + 20 nM CPT, ATP luminescence, 48 h; note: nearly all actives have a fitted effect of over 55% in size
#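 Chicken DT40 Tdp1-/- cells stably complemented with human TDP1 were seeded at 400 cells/well in medium containing 20 nM camptothecin, exposed to pin-transferred compounds, and grown at 37 °C for at least 48 hr. Viability was read as ATP luminescence.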
# KB-V1 MDR tox: kills drug-selected multidrug resistant KB-V1 cells | hit rate 3.4% among 400,000 | Potency, µM (titrated, usually from 46.1 µM), hits mostly cytotoxic | KB-V1 MDR cells viability, CellTiter-Glo, 72 h; note: nearly all actives have a fitted effect of over 60% in size
#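 Cytotoxicity via CellTiter-Glo luminescence after 72 h compound exposure at 37 degrees C. Cells: drug-selected KB-V1 line, DMEM phenol-red free plus 10% FBS. Compounds tested at multiple concentrations; normalized data fitted to concentration-effect curves.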
# HT1080-NT tox: kills 2HG-producing HT-1080-NT fibrosarcoma cells. HT-1080-NT fibrosarcoma viability, CellTiter-Glo ATP luminescence, 48 h. Potency, µM (doses to about 46.1 µM), hits mostly cytotoxic. hit rate 1.6% among 360,000;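 note: NT is the 2HG producing partner of a matched IDH1 knockdown line; nearly all actives have a fitted effect of over 55% in size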
#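 Compounds were tested in concentration-response format on HT-1080-NT cells for 48 hours at 37 degrees C. Cell viability came from CellTiter-Glo luminescence; curves were classified by r2, response magnitude and activity.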
# TDP1 cell noCPT: qHTS for Inhibitors of human tyrosyl-DNA phosphodiesterase 1 (TDP1): qHTS in cells in absence of CPT | DT40 Tdp1-/- hTDP1 cells, no CPT, ATP luminescence, 48 h | Potency, µM (top dose mostly 46.2 µM), hits mostly inhibitors | hit rate 15% among 420,000 | AID 686978, 2013; note: nearly all actives have a fitted effect of over 55% in size
#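 Stably hTDP1-transfected Tdp1-null chicken DT40 cells were treated with library compounds minus camptothecin and grown for at least 48 hr at 37 °C, after which cellular ATP was quantified by luminescence.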
# HT1080 IDH1KD tx: HT-1080 IDH1 knockdown cell toxicity (counter line); HT-1080 IDH1 knockdown viability, ATP luminescence, 48 h; hit rate 2% among 360,000; Potency, µM (top dose mostly 46.1 µM), actives largely listed as cytotoxic
#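 Knockdown cells (IDH1KD HT-1080) received compounds 2 h after plating at 750 cells/well and were kept 48 h at 37 °C in 5% FBS RPMI. A CellTiter-Glo luminescence read gave % activity for curve fitting.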
# A number is an active result; 0 = inactive; ? = inconclusive; - = no result shown. Calls come from the whole dose curve; as a rule, active = well fitted curve in the direction sought with a large enough effect; inconclusive = small, poorly fitted or top-dose-only effect, or another doubt; inactive = no such curve, though single readings can be large; an effect the other way counts as inactive or inconclusive.
SMILES,KB-3-1 tox,TDP1 cell CPT,KB-V1 MDR tox,HT1080-NT tox,TDP1 cell noCPT,HT1080 IDH1KD tx
COCCN(Cc1cc2cc3c(cc2nc1Cl)OCO3)C(=O)Nc1ccc(F)cc1,16.4µM,16.4µM,?,0,11.2µM,0
CCOc1ccc(S(=O)(=O)Nc2cccc(OC)c2)cc1,0,?,?,?,?,10µM
Cc1sc2ncn(CC(=O)N3CCN(c4cccc(Cl)c4)CC3)c(=O)c2c1S(=O)(=O)N1CCN(c2ncccn2)CC1,0,0,?,-,0,-
CC(C)Oc1cccc(C(=O)Nc2nnc([C@@H]3C[C@H](O)[C@@H](CO)O3)s2)c1,0,0,0,0,0,0
O=C1CN(c2ccc(Cl)cc2)C(=O)CN1NC(=S)Nc1ccc(Cl)cc1,0,0,?,0,0,0
O=C(N/N=C/c1c[nH]c2ccccc12)c1ccc(Cl)cc1,0,0,0,0,0,0
COc1ccc(N=C2C(=O)Nc3ccccc32)cc1,0,0,0,?,0,0
O=C(N/C(=C/c1cccs1)C(=O)N1CCOCC1)c1cccs1,0,0,0,0,0,0
Cc1ccc2nc(SCC(=O)Nc3ccc(C(N)=O)cc3)[nH]c2c1,0,0,0,0,0,0
CCN1CCN(c2ncnc3c2cnn3-c2ccc(C)cc2C)CC1,0,?,0,0,?,0
Cc1nc(SCC(=O)N(C)C2CCS(=O)(=O)C2)c(C#N)c(C)c1C (configuration not stated),0,0,0,0,0,0
Cc1cc(C(=O)c2ccccc2)c(NC(=O)CN2CCOCC2)s1,0,0,0,0,0,0
COC(=O)c1c(NC(=O)CSc2ncnc3ccccc23)sc(C)c1C,0,18.4µM,0,0,23.1µM,0
O=[N+]([O-])c1ccc(N/N=C2\CC3CC=CC23)c([N+](=O)[O-])c1 (configuration not stated),0,13µM,?,0,16µM,0
CCCS(=O)(=O)c1c(S(=O)(=O)CCC)c2ccccn2c1C(=O)OC,0,21µM,?,0,16µM,0
Cc1cc2oc(C(=O)Nc3ccc(S(=O)(=O)Nc4ncccn4)cc3)cc(=O)c2cc1C,0,0,0,-,0,-
CCN(CC)c1cc(C)c2ccccc2n1,0,0,0,0,0,0
Cc1c2cnn(CC(=O)N3CCN(c4ccc(F)cc4)CC3)c(=O)c2c(C)n1Cc1ccc(F)cc1,0,23µM,0,-,7.3µM,-
CCN1CCN(CCNC(=O)c2ccc3c(c2)N(Cc2cccc(Cl)c2)C(=O)c2ccccc2S3=O)CC1 (configuration not stated),?,0,0,0,0,?
S=c1nccc(-c2ccc3c(c2)CCO3)[nH]1,0,10µM,0,0,?,0
N#Cc1ccc(-c2csc(NNC(=O)c3ccc(Br)cc3)n2)cc1,0,5.2µM,0,8.2µM,5.8µM,5.2µM
CC(=O)N=c1c(C#N)cc2c(=O)n3cccc(C)c3nc2n1CCCOC(C)C,0,0,0,?,0,0
COc1ccccc1N1CCN(C(=O)c2ccc(COc3cccc4c3OC(C)(C)C4)cc2)CC1,?,?,?,0,16.4µM,0
C=CCN(c1ccccc1OC)S(=O)(=O)c1cccc(C(=O)OCC(=O)c2c(N)n(C)c(=O)n(C)c2=O)c1,?,?,8.2µM,0,18.4µM,0
Cc1c(NC(=O)c2ccc(COc3ccc4ccccc4c3)o2)c(=O)n(-c2ccccc2)n1C,20.6µM,?,7.31µM,0,23.1µM,0
SMILES,KB-3-1 tox,TDP1 cell CPT,KB-V1 MDR tox,HT1080-NT tox,TDP1 cell noCPT,HT1080 IDH1KD tx
O=C(Nc1ccccc1)Nc1ccc(F)c([N+](=O)[O-])c1,?,16µM,?,0,16µM,0
CCC(=O)c1ccccc1OCCCN1C(=O)NC(C)(C)C1=O,0,0,?,0,0,0
CCOc1ccc(C(=O)NCC(=O)Nc2cc(C)ccn2)cc1OCC,0,0,0,0,0,0
CCCSC1=C(C#N)C2(CCCCC2)C(C#N)=C(N)N1,0,?,?,0,?,0
O=C(Nc1nc(-c2ccco2)c(-c2ccco2)s1)C1CC(=O)N(c2ccc3c(c2)OCCO3)C1 (configuration not stated),0,16µM,0,0,?,?
Cc1[nH]c(C)c(S(=O)(=O)NCc2ccc(F)cc2)c1C(=O)N1CCCC1,0,0,0,0,0,0
COc1ccc(CCNC(=O)C2CCN(Cc3nc(-c4ccccc4F)oc3C)CC2)cc1OC,0,0,16.4µM,0,0,0
O=C(Oc1ccc(F)cc1)c1cccnc1,0,0,0,0,0,0
Cc1nc2ccccc2nc1OCc1cccc(Cl)c1,0,?,0,0,15µM,0
N=c1sccn1CC(=O)N1N=C(c2ccc(Cl)cc2)CC1c1ccco1 (configuration not stated),0,?,?,33µM,23µM,?
CCOc1ccc(NC(=O)COC(=O)c2ccc3c(c2)C(=O)N(CCc2ccccc2)C3=O)cc1,0,?,0,0,?,0
Cc1ccc(NC(=O)C2CCCN(c3ncnc4c3nc3n4CCCCC3)C2)nc1 (configuration not stated),0,13µM,0,0,8.2µM,0
COc1cc(C(=O)Nc2nnc(CC(C)(C)C)s2)cc(OC)c1OC,0,13µM,0,-,?,-
Cc1ccc(S(=O)(=O)Nc2ccccc2-c2ccccc2)cc1,3.3µM,2.6µM,?,2.9µM,2.6µM,4.1µM
CCOC(=O)CNC(=O)CN1CCCN(S(=O)(=O)c2ccc(Br)s2)CC1,0,0,0,0,?,0
Cn1cc(S(=O)(=O)N2CCOCC2)cc1C(=O)NCc1ccccc1Cl,0,0,0,0,0,0
Cn1c(=O)cnc2cnc(Oc3ccccc3)nc21,-,0,-,-,0,-
O=C1C2CCCCN2C(=O)N1CCCCN1CCN(c2ccc([N+](=O)[O-])cc2)CC1 (configuration not stated),0,?,0,0,14.6µM,0
Cc1nc(-c2ccc(NS(=O)(=O)c3ccccc3)cc2)cs1,0,0,0,0,0,0
C[C@@H]1CCC2[C@](C)(CO)C(O)CC[C@@]2(C)[C@@]12CC[C@](CO)(CCO)O2 (some centres not stated),-,0,-,-,0,-
N=C1/C(=C/c2cccs2)C(=O)N=C2SN=C(SCc3ccccc3)N12,?,0,23.1µM,0,0,0
CCC[N+](CC#Cc1ccccc1)(CCC)CC(=O)c1ccc(Cl)cc1,0,?,0,0,26µM,0
Cc1ccc(NC(=O)C(=O)NCC(c2cccnc2)N2CCc3ccccc32)cc1Cl (configuration not stated),0,18.4µM,0,-,13µM,-
CC1(C)CC(=O)C2=C(C1)c1c(ccc3ncccc13)NC2c1cccs1 (configuration not stated),3.66µM,5.17µM,5.8µM,3.26µM,3.66µM,4.11µM

# Screens from PubChem.
